The list is not random: actives were taken first. Their share in the collection is about 3.7%.
WRN helicase inh: blocks human WRN helicase. WRN helicase unwinding, fluorescent forked duplex, kinetic. Potency, µM (series often up to 114 µM), inactives show top-dose activity change, negative = inhibition, usual class: inhibitors. 0.46% of 360,000 active; also: potency is read from the fitted curve at half-maximal effect; % is scaled to controls: 0 for no effect and ±100 for the full control effect; nearly all actives have a fitted effect of over 55% in size
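Enzyme (20 nM final) and test compound sit together 15 min at room temperature before substrate addition. Substrate is a single-forked duplex oligonucleotide (100 nM) labelled with fluorophore and quencher, with 2 mM ATP; helicase unwinding raises red fluorescence, read kinetically.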
FEN1 inhibitor: human FEN1 inhibition. Potency, µM (titrated, usually from 114 µM), inactives show at the top dose activity change, negative = inhibition, hits mostly inhibitors. Recombinant FEN1 flap cleavage, fluorescence, 15 min. P39748. 0.35% of 390,000 active; also: potency is read from the fitted curve at half-maximal effect; % is scaled to controls: 0 for no effect and ±100 for the full control effect; nearly all actives have a fitted effect of over 65% in size
Target sequence (P39748 whole entry, looked up): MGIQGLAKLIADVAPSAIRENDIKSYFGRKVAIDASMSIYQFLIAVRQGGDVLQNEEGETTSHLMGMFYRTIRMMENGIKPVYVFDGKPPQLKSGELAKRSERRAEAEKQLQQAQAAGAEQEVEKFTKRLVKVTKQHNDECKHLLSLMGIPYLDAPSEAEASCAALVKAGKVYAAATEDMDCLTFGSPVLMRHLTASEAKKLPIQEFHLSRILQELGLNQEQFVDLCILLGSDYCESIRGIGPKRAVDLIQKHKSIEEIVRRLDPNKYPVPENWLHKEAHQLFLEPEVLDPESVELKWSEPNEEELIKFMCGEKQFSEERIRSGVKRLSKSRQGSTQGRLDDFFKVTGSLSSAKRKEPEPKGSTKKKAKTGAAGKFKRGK
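Reaction started by adding substrate (50 nM final) to 10 nM enzyme after 15 min room-temperature compound preincubation. Reads at 0 and 15 min, with data normalized and fitted to a four-parameter Hill equation.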
PLK1 PBD block: blocks phosphopeptide binding to human PLK1 polo-box domain | Plk1 PBD binding of FITC phosphopeptide, fluorescence polarization | Potency, µM, without a hit: max response, negative = inhibition, actives largely listed as inhibitors | 2.8% of 360,000 active | AID 720504; also: potency is read from the fitted curve at half-maximal effect; series mostly up to about 57 µM; % is scaled to controls: 0 for no effect and ±100 for the full control effect; nearly all actives have a fitted effect of over 65% in size
VDR inhibitor: inhibitors of human vitamin D receptor | P11473 | VDR-SRC2-3 peptide fluorescence polarization, 2 h | Potency, µM, for inactives: max response, negative = inhibition, usual class: inhibitors | AID 504847 | 0.93% of 400,000 active; also: potency is read from the fitted curve at half-maximal effect; % is scaled to controls: 0 for no effect and ±100 for the full control effect
Target sequence (P11473 whole entry, looked up): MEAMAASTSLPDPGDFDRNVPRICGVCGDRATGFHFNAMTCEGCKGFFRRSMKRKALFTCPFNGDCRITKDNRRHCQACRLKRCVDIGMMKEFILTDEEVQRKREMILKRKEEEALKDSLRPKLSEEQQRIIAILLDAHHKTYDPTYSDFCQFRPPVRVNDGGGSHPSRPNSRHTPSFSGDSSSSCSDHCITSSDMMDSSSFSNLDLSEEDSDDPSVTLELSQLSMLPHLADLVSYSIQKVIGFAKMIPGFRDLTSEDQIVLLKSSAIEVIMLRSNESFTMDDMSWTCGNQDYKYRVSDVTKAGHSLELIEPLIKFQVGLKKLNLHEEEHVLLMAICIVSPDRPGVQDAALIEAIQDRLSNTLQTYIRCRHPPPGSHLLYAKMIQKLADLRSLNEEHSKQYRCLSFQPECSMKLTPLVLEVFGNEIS
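After 23 nl compound addition and a short centrifugation, plates sat for 2 hours at ambient temperature; polarization of fluorescence then indicated loss of VDR binding to peptide SRC2-3.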
TCR act: T cell receptor activation. primary human leukocytes, anti-CD3, IL-2 HTRF, 48 h. Potency, µM (doses to about 9.22 µM), inactives show top-dose activation of IL-2 secretion, most hits filed as activators. 330,000 tested, under 10 active; also: % of control where 0% means no effect
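Readout: HTRF IL-2, Eu-cryptate/d2 antibody pair, 320nm excitation, 665nm emission. Stimulus: a-CD3 beads, no co-stimulation. Cells: primary human leukocytes. Exposure: 48 hr with compound.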
PI5P4Ka inh: blocks human PI5P4K alpha kinase activity | P48426 | max response, % | PI5P4Kalpha enzyme, ADP-Glo luminescence, 60 min; active compounds read low | AID 652105 | 1.2% of 330,000 active; active = max response of -50% or lower; inconclusive = between -30% and -50%; inactive = -30% or higher; also: value at the top dose of about 77 µM; % is scaled to controls: 0 for no effect and ±100 for the full control effect
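Single end-point luminescence (ADP-Glo) quantified ADP from PI5P4Kalpha turnover; ATP 5 microM final, 1 h at RT, 0.1% CHAPS and 0.28 mM EGTA in HEPES pH 7.4.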
Starred values were filed as active, the others as inactive; ? = inconclusive; . = no result given; [ ] = remark or other dose. Unless noted, calls follow the shape of the dose curve; as a rule, active = well fitted curve in the direction sought with a large enough effect; inconclusive = small, poorly fitted or top-dose-only effect, or another doubt; inactive = no such curve, though single readings can be large; an effect the other way counts as inactive or inconclusive.

SMILES	WRN helicase inh	FEN1 inhibitor	PLK1 PBD block	VDR inhibitor	TCR act	PI5P4Ka inh
CN(C)c1ccc(N/C=C/C(=O)c2ccco2)cc1	-8.4%	5.3%	0.9%	89.1µM*	1.4%	?
CN(C)/C(=N\S(=O)(=O)c1ccccc1)c1ccc(Cl)cc1	0.2%	-0.1%	-4.0%	-2.6%	4.9%	-6.9
COC(=O)CCC(=O)OC1(C)C(=O)C2=COC(c3ccc(OC)cc3)=CC2=C(Br)C1=O (stereo unspecified)	?	35.5µM*	11.9µM*	?	2.3%	-79.4*
COc1cccc(/C=N/Nc2cc(N3CCOCC3)ncn2)c1O	-7.8%[57.1 µM]	-23.9%	1.0%	15.4%	14.7%	-97.7*
O=C1/C(=C/c2ccccn2)SC(=S)N1Nc1ncc(C(F)(F)F)cc1Cl	-14.3%	-4.5%	?	28.2µM*	5.0%	-65.9*
C=CCn1c(SCC(=O)Nc2ccccc2-c2ccccc2)nc2cc(C(=O)O)ccc2c1=O	-1.7%	12.7%	-4.8%	-16.9%	-3.5%	-54.5*
COC(=O)C1=C(C)N(c2ccc(Cl)cc2)/C(=C/c2ccc(O)cc2)C1=O	5.4%[57.1 µM]	-7.0%	-16.1%	-1.8%	-11.0%	1.3
Cc1cc(C)cc(NC(c2cccc(Cl)c2)c2nnc(-c3ccccc3)o2)c1 (stereo unspecified)	.	-25.7%	.	0.1%	.	.
Cc1cc(=O)[nH]c(SCC(=O)Nc2nnc(SCc3ccccc3)s2)n1	-1.1%[57.1 µM]	-0.1%	23.8µM*	10.5%	-2.0%	-8.7
CCCNC(=O)CCCCn1c(=S)[nH]c2c([nH]c3ccc(OC)cc32)c1=O	-13.0%	9.1%	21.2µM*	?	-2.0%	?
O=C(NCc1ccccc1Cl)c1ccc(CSCc2ccccc2Cl)o1	.	-16.8%	.	-5.8%	.	.
CCn1c(N2CCC(Cc3ccccc3)CC2)nc2c1c(=O)[nH]c(=O)n2C	-7.8%	1.6%	29.9µM*	-11.8%	8.7%	4.4
CCN(CC)CCOC(=O)c1ccc(N/C=C(/C#N)c2nc(-c3ccc(OC)c(OC)c3)cs2)cc1	0.2%	?	4.8%	-0.6%	-2.8%	-76.7*
Cc1ccc(S(=O)(=O)Nc2nc(C)c(NC(=O)Nc3ccc(Cl)cc3Cl)s2)cc1	-23.4%	-11.5%	21.2µM*	-18.7%	0.2%	-16.3
Cn1c(=O)[nH]c(=O)c2c1nc(SCCO)n2Cc1ccccc1Cl	-16.3%	-5.3%	23.8µM*	-8.3%	-3.6%	-1.8
CCCc1nnc(NC(=O)CS(=O)(=O)c2ccccc2)s1	-2.2%	1.2%	-29.1%	-9.1%	-3.0%	-5.9
CCCn1c(=O)[nH]c2nc(-c3ccc(S(=O)(=O)O)cc3)[nH]c2c1=O	.	.	.	4.0%	.	.
CCCOC(=O)c1c(N)sc(C(=O)OCC)c1C	-13.2%	11.3%	?	-9.3%	6.5%[46.1 µM]	0.7
CC(C)(C)OC(=O)N[C@@H](CC(=O)OCc1ccccc1)C(=O)O	-8.5%	0.4%	26.7µM*	-5.0%	5.1%	?
Fc1cccc(CNc2ncnc3ccc(-c4ccc5c(c4)OCO5)cc23)c1	.	?	.	-2.5%	-4.4%	.
Cc1cccc(N(C)S(=O)(=O)c2c(C)[nH]c(C)c2C(=O)N2CCCC2)c1	8.7%	2.6%	23.8µM*	-25.0%	-3.0%	-16.7
CCOc1ccc(-c2nnc3sc(COc4ccccc4)nn23)cc1	-0.8%	-5.7%	-2.7%	2.9%	-1.7%	0.4
CN(Cc1ccccc1)C(=O)CSc1nc(-c2ccc(F)cc2)cc(C(F)(F)F)n1	.	-18.5%	.	-20.0%	.	.
COc1ccc(-n2sc3ccccc3c2=O)cc1	-2.4%	.	2.67µM*	.	.	-89.4*
c1ccc(CCn2nnc3ccccc32)cc1	4.0%	-3.6%	21.2µM*	-23.3%	8.2%	-2.8
SMILES	WRN helicase inh	FEN1 inhibitor	PLK1 PBD block	VDR inhibitor	TCR act	PI5P4Ka inh
COc1ccccc1NC(=O)CN1C(=O)COc2ccc(S(=O)(=O)N3CCCCCC3)cc21	3.0%	15.6%	29.9µM*	-16.8%	-3.6%	-10.4
NS(=O)(=O)c1ccc(NC(=S)NCc2ccc(Cl)cc2)cc1	-13.9%	-0.4%	10.6µM*	?	-3.4%	-5.1
Cc1cc(OC(C)C(=O)NCc2ccccn2)c2c(C)cc(=O)oc2c1 (stereo unspecified)	7.0%	-2.1%	26.7µM*	-16.2%	-0.8%	4.2
CCOC(=O)C1=C(C)N=c2s/c(=C/c3ccc(OCC(=O)O)cc3)c(=O)n2C1c1cc(OC)c(OC)c(OC)c1 (stereo unspecified)	?	?	-9.3%	?	.	-22.0
Clc1ccc2c(N/N=C/c3cccnc3)ccnc2c1	-14.1%	?	-10.7%	-6.8%	4.2%	-2.4
O=C(NNc1ccccc1F)c1sccc1Cl	.	-6.0%	.	-10.9%	.	.
COc1ccc(NC(=O)Cn2nnc(C(=O)NCc3cccs3)c2N)c(OC)c1	-9.6%	0.2%	23.8µM*	-24.0%	-5.3%	-21.9
Oc1ccc(C(=S)N2CCCC2)cc1	-1.7%	6.7%	23.8µM*	?	.	-6.9
CCc1cccc(NC(=O)c2nnn(Cc3ccc(SC)cc3)c2N)c1	.	-7.8%	.	-2.8%	.	.
CCOc1ccccc1/C=N/n1c(C2CCCCC2)n[nH]c1=S	-8.3%	?	?	-13.8%	5.3%	-1.8
COc1ccc(/C=N/NC(=O)Nc2cccc3nsnc23)cc1	1.8%	12.3%	23.8µM*	?	-5.0%[46.1 µM]	4.0
CCCCOc1ccc(CNC(=O)c2cccc(NC(=O)N3CCSc4ncccc43)c2)cc1	.	-0.5%	.	8.9%	.	.
O=C(O)c1cc2ccc(O)cc2oc1=O	-7.8%	.	-7.9%	.	.	-3.5
COc1ccc(CNc2ncnc3ccc(-c4cccc(C#N)c4)cc23)c(OC)c1	.	.	.	2.6%	.	.
CCOC(=O)N1CCN(C(=O)c2ccc([N+](=O)[O-])cc2Cl)CC1	-6.6%	2.7%	23.8µM*	?	-3.3%	-12.1
CC(C)C(=O)N(c1ccc2oc(=O)sc2c1)S(=O)(=O)c1cccs1	?	2.1%	-29.7%	44.7µM*	-5.6%	-21.2
CCOc1ccc(-c2ccc(SCC(=O)Nc3nnc(CC)s3)nn2)cc1	-2.1%	-3.2%	-14.0%	-10.2%	-2.3%	-5.3
O=C(COC(=O)C1CC(=O)N(Cc2ccco2)C1)c1ccc(OC(=O)c2ccco2)cc1 (stereo unspecified)	35.5µM*	?	?	?	-1.6%[46.1 µM]	-63.3*
Cc1ccc(-c2cn3c4c(=O)n(C)c(=O)n(C)c4nc3n2-c2cccc(Cl)c2)cc1	.	17.3%	.	-2.1%	.	.
O=C(Cc1ccccc1Nc1c(Cl)cccc1Cl)OCO/N=[N+](\[O-])N1CCCC1	.	-28.9%	.	?	.	.
CC(C)Oc1ccc(CNC(=O)c2cccc(NC(=O)N3CCSc4ncccc43)c2)cc1	.	-13.9%	.	-11.7%	.	.
Cc1ccc(CCNS(=O)(=O)c2ccc3c(c2)C(C)(C)C(=O)N3C)cc1	-8.8%	20.2%	4.9%	1.0%	4.6%	-1.3
NC(=O)COC(=O)c1ccc(Cl)c(S(=O)(=O)N(Cc2ccccc2)c2ccc(Cl)cc2)c1	-21.1%[57.1 µM]	-12.3%	-3.8%	-20.0%	-6.0%[46.1 µM]	11.0
COc1ccc(CN=Cc2c(C(F)(F)F)[nH][nH]c2=O)cc1	13.6%	-0.8%	26.7µM*	-13.9%	-3.8%	-3.4
Oc1cc2c(c(Cl)c1O)CCNCC2c1ccccc1 (stereo unspecified)	-6.6%[11.6 µM]	-8.7%	-12.2%	?	-0.8%	?

Assay outcomes (PubChem BioAssay)
